According to ChEMBL document CHEMBL1961873, “Compounds: GSK PKIS; Assays: Nanosyn kinase panel” (2012):

How the values were obtained:
[1] = molecular target: Rho-associated protein kinase 1 (Homo sapiens) (UniProt Q13464); details: at 1 µM;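 note: reported values are mean percent inhibition of ROCK1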
[2] = molecular target: Rho-associated protein kinase 2 (Homo sapiens) (UniProt O75116); details: at 0.1 µM
[3] = molecular target: Rho-associated protein kinase 2 (Homo sapiens) (UniProt O75116); details: at 1 µM
[4] = molecular target: Ribosomal protein S6 kinase alpha-1 (Homo sapiens) (UniProt Q15418); details: at 0.1 µM
[5] = molecular target: Ribosomal protein S6 kinase alpha-1 (Homo sapiens) (UniProt Q15418); details: at 1 µM
[6] = molecular target: Ribosomal protein S6 kinase alpha-3 (Homo sapiens) (UniProt P51812); details: at 0.1 µM
[7] = molecular target: Ribosomal protein S6 kinase alpha-3 (Homo sapiens) (UniProt P51812); details: at 1 µM
[8] = molecular target: Ribosomal protein S6 kinase alpha-2 (Homo sapiens) (UniProt Q15349); details: at 0.1 µM
[9] = molecular target: Ribosomal protein S6 kinase alpha-2 (Homo sapiens) (UniProt Q15349); details: at 1 µM
[10] = molecular target: Ribosomal protein S6 kinase alpha-6 (Homo sapiens) (UniProt Q9UK32); details: at 0.1 µM;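 note: reported value is the mean inhibition of RSK4, from the GSK PKIS kinase inhibitor screen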
Ribosomal protein S6 kinase alpha-6 (Homo sapiens), sequence (Q9UK32 whole entry): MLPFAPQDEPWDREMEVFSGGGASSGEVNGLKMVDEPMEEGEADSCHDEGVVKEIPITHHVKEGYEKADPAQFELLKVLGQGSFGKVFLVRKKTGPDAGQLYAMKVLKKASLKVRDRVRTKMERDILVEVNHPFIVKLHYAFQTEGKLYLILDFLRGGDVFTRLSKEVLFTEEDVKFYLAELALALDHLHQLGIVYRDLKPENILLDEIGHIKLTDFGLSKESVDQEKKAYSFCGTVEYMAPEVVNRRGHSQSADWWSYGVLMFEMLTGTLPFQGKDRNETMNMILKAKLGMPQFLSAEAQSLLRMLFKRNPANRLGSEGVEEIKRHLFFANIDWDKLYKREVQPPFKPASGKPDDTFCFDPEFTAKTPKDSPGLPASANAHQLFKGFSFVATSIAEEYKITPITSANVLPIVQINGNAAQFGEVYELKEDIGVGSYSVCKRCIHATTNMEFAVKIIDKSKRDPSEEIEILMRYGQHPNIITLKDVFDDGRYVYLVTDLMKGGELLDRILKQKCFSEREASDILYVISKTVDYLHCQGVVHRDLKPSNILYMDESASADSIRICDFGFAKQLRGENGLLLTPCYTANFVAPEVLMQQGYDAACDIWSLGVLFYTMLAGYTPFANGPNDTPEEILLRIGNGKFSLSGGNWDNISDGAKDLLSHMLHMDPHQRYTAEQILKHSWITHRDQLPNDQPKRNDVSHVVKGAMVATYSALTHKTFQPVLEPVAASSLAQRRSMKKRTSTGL

Ribosomal protein S6 kinase alpha-3 (Homo sapiens), sequence (P51812 whole entry): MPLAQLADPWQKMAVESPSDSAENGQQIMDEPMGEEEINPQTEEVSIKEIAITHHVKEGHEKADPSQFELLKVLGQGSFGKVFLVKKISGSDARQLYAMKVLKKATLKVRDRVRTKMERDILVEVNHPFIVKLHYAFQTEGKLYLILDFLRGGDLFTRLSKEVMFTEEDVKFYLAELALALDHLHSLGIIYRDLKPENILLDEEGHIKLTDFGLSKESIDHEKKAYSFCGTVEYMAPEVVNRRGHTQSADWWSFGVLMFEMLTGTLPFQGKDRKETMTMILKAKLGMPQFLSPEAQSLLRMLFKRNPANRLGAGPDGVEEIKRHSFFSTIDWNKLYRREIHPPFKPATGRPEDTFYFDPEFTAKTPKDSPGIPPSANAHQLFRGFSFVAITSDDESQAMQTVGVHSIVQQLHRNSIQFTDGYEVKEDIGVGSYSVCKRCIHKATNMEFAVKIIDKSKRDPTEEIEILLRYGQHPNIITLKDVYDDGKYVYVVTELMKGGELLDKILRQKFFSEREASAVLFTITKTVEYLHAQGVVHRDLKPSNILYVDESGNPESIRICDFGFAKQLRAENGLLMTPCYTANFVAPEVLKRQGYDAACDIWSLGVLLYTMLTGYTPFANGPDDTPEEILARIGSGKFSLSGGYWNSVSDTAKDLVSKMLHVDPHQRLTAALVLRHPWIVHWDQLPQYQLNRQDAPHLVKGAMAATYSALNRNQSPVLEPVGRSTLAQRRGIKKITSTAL
Rho-associated protein kinase 1 (Homo sapiens), sequence (Q13464 2-1354 limits assumed): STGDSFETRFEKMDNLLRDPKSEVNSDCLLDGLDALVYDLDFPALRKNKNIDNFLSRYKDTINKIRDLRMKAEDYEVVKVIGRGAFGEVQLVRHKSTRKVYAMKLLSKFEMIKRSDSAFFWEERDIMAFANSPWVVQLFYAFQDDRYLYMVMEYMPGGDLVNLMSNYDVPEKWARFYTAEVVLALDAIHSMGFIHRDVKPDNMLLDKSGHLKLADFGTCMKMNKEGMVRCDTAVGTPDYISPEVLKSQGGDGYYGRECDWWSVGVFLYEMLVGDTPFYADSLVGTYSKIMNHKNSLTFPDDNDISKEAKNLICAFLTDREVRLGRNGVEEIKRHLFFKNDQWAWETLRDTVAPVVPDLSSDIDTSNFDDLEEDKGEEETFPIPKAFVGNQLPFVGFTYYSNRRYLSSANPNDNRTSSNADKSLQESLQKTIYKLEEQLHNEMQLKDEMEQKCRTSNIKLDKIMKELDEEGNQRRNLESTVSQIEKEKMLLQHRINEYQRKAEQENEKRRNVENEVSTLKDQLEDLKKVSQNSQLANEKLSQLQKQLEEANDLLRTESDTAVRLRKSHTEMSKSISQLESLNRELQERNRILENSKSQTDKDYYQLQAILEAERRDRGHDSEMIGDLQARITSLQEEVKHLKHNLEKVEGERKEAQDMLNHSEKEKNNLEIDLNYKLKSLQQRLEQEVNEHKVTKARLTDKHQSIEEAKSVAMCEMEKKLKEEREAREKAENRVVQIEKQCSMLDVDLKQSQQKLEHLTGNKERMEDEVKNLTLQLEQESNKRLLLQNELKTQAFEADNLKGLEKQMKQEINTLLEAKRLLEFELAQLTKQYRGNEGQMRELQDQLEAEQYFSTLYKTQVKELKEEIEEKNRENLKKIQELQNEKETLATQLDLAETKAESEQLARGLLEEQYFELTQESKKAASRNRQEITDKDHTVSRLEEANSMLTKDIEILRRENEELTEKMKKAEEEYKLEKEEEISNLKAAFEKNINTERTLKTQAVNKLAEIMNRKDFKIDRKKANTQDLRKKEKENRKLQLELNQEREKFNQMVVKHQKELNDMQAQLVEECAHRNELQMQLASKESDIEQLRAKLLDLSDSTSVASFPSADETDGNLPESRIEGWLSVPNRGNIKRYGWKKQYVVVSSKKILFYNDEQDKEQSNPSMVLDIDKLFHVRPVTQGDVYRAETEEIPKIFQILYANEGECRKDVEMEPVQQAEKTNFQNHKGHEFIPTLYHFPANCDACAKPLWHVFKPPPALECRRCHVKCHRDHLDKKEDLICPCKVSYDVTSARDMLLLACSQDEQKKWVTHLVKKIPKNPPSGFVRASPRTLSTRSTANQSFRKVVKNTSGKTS
Ribosomal protein S6 kinase alpha-2 (Homo sapiens), sequence (Q15349 whole entry): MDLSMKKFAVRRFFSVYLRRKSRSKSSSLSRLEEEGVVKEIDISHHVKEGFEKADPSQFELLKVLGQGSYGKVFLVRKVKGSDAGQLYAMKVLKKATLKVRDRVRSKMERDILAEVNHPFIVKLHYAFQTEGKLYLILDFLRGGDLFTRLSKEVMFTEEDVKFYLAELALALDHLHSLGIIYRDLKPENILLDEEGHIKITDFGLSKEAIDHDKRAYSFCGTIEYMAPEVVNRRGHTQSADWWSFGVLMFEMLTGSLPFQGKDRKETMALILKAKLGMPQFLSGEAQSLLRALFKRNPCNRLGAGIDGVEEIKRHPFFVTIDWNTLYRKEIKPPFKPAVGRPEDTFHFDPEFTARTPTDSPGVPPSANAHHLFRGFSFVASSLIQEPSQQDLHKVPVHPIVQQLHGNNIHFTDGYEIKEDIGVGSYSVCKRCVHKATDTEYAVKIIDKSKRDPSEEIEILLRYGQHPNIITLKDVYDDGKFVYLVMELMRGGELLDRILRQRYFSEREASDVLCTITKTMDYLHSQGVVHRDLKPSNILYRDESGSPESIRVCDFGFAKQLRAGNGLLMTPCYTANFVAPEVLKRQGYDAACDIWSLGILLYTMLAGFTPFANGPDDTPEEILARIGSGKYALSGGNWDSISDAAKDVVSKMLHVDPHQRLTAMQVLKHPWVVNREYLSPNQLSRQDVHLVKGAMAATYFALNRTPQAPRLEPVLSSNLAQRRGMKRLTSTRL
Ribosomal protein S6 kinase alpha-1 (Homo sapiens), sequence (Q15418 whole entry): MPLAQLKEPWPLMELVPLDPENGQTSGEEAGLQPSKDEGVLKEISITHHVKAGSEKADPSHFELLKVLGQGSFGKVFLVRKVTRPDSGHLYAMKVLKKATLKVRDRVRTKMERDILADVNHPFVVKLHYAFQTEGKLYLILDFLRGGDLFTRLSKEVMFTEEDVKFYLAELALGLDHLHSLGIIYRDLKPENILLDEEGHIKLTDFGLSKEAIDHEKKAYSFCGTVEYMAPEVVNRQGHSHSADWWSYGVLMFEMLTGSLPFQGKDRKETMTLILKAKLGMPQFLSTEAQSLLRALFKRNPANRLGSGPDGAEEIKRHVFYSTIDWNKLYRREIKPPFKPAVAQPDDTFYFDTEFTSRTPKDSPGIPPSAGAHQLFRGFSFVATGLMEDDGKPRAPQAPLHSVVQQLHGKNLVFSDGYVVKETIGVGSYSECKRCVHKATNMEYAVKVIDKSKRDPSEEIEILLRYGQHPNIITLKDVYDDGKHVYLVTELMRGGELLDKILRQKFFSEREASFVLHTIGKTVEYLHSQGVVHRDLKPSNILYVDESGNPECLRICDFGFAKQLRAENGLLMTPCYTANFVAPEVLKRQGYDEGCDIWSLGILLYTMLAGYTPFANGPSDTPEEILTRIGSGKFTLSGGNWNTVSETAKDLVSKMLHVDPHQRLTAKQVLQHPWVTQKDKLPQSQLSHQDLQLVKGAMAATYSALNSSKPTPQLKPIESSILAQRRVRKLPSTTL

Row | Structure (SMILES) | inhibition [1] | inhibition [2] | inhibition [3] | inhibition [4] | inhibition [5] | inhibition [6] | inhibition [7] | inhibition [8] | inhibition [9] | inhibition [10]
1 | NS(=O)(=O)c1ccc(N/N=C2\C(=O)Nc3ccc4ncccc4c32)cc1 | 38.4% | 15.9% | 60.3% | 6.2% | 30.6% | 7.41% | 39.4% | 15.9% | 61.7% | 13%
2 | NS(=O)(=O)c1ccc(Nc2ncc(-c3ccccc3)o2)cc1 | 2.68% | 4.4% | 8.55% | 2.44% | 6.42% | 1.17% | 4.01% | 2.5% | 4.37% | 1.15%
3 | O=C(Nc1n[nH]c2cc(-c3ccc(F)cc3)ccc12)C1CC1 | 9.51% | 7.81% | 9.75% | 6.62% | 9.5% | 4.78% | 9.26% | 3.68% | 6.96% | 1.52%
4 | COc1cccc(-c2c[nH]c3c(N/N=C/c4ccncc4)ncnc23)c1 | 7.68% | 3.52% | 11.7% | 2.76% | 7.19% | 1.21% | 7.47% | 2.28% | 11.7% | 1.63%
5 | CCCN(CCS(C)(=O)=O)Cc1ccc(-c2ccc3ncnc(Nc4ccc(OCc5cccc(F)c5)c(Cl)c4)c3c2)o1 | 0.05% | 1.92% | 2.01% | 1.36% | 0.68% | 0.4% | 0.24% | 1.59% | 1.46% | 1.43%
6 | COc1ccc(-c2cc(-c3c[nH]nc3-c3ccccn3)ccn2)cc1 | 4.3% | 4.88% | 7.92% | 2.73% | 6.34% | 1.84% | 4.06% | 2.82% | 4.07% | 1.53%
7 | N#Cc1c(NC(=O)c2ccc(F)cc2)sc2c1CCCC2 | 1.82% | 0.42% | 2.62% | 1.41% | 2.35% | 0.9% | 2.51% | -0.44% | 1.7% | -0.96%
8 | CNC(=O)c1cc(-c2ccc(F)cc2)cc(-c2ccc(S(=O)(=O)N3CCCC3)cc2)c1N | 1.95% | 1.69% | 2.18% | 0.9% | 1.77% | 1.31% | 1.69% | 2.73% | 2.91% | 0.1%
9 | CCCN1CCC(c2ccc(Nc3nc(Nc4cc(F)ccc4C(N)=O)c4cc[nH]c4n3)c(OC)c2)CC1 | 64.6% | 19.9% | 69.8% | 37.4% | 69.7% | 26.5% | 66.8% | 12% | 53.5% | 23.4%
10 | COc1ccc(-c2cc3c(N)ncnc3o2)cc1 | 1.74% | 0.73% | 1.85% | 1.04% | 0.11% | 1.43% | 2.31% | -0.65% | 0.29% | -0.28%
11 | CCOc1ccc2c(-c3ccnc(Nc4cccc(C(F)(F)F)c4)n3)cnn2n1 | -1% | 1.46% | -0.05% | -0.89% | 0.51% | 1.29% | 1.88% | 1.09% | 0.76% | -0.47%
12 | CCc1nn2ncccc2c1-c1ccnc(NC2CC2)n1 | 1.83% | 1.74% | 2.93% | 1.29% | 2.08% | 1.54% | 0.91% | 3.18% | 2.75% | 1.44%
13 | [O-][S+]1CCN(Cc2ccc(-c3ccc4ncnc(Nc5ccc(OCc6cccc(F)c6)c(Cl)c5)c4c3)o2)CC1 | 4.37% | 2.9% | 5.33% | 2.31% | 3.99% | 0.59% | 0.78% | 3.09% | 3.37% | 1.65%
14 | c1ccc(COc2ccc(Nc3ncnc4ccc(-c5ccco5)cc34)cc2)cc1 | -0.24% | 1.39% | 0.1% | -0.1% | 1.39% | 2.07% | 2.71% | 1.13% | 0.34% | 0.12%
15 | COc1cc(/C=N/Nc2ncnc3[nH]ncc23)ccc1O | 5.67% | 4.64% | 13.9% | 1.89% | 11.3% | 2.74% | 11.7% | 1.62% | 9.77% | 2.97%
16 | NC(=O)c1sc(-n2cnc3ccc(C(F)(F)F)cc32)cc1OCc1ccccc1Br | 3.95% | 2.8% | 4.98% | 2.63% | 4.25% | 0.56% | 2.48% | 0.97% | 3.47% | 0.36%
17 | CN1CCC(n2cnc(-c3ccc(F)cc3)c2-c2ccnc(N)n2)CC1 | 1.34% | 0.69% | 5.69% | 1.08% | 4.9% | -0.12% | 2.82% | 1.52% | 4.57% | 1.08%
